# In PubChem BioAssay AID652039 (The Scripps Research Institute Molecular Screening Center, 2013):
# About 3,300 (0.89%) of roughly 370,000 compounds were called active.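 Rule for the calls: active = activation above the mean of all tested compounds plus 3 SD, computed per campaign excluding outliers beyond control limits (cut at about 13% in these data); inactive = the rest.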 The entries come from a sample that favours actives as a whole.
# Molecular target: Kallikrein-7 (Homo sapiens) (UniProt P49862)
# Sequence (P49862 whole entry, looked up): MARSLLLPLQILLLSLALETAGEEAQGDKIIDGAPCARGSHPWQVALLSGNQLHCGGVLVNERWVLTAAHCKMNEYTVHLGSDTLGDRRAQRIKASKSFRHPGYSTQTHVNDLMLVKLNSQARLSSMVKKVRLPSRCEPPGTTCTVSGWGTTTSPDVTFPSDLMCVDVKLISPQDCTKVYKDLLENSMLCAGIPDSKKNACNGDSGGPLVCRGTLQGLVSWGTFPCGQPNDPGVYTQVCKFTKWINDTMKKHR
# Experiment: activation of human kallikrein-7 proenzyme – biochemical, fluorescence intensity, primary screen (AID 652039)
# Details: purified proKLK7, EDANS-DABCYL substrate fluorescence; at 7 µM; active compounds read high; 100% is mature enzyme control, 0% vehicle
row,SMILES,activation
1,O=C(Nc1nc2ccc(Cl)cc2s1)c1cc(-c2ccc(Cl)cc2)nc2ccccc12,0.7% (inactive)
2,O=C(NCc1cccnc1)c1ccc2nc([C@@H]3O[C@H](CO)[C@H](O)[C@H](O)[C@H]3O)[nH]c2c1,-0.29% (inactive)
3,CC1(C)Oc2ccc3ccc(=O)oc3c2/C(=N/O)C1=O,206% (active)
4,CCOC(=O)c1cc2c(=O)n3ccccc3nc2n(CC(C)C)c1=NC(=O)c1c(-c2c(F)cccc2Cl)noc1C,0.37% (inactive)
5,CCn1c(=N)c(C(=O)NCCCOC)cc2c(=O)n3cccc(C)c3nc21,62.3% (active)
6,Cc1cccc(C)c1NC(=O)COC(=O)c1c(C)nn(-c2ccccc2)c1C,0.05% (inactive)
7,CC(C)CSc1nnc(-c2cccnc2)n1Cc1ccccc1,-0.36% (inactive)
8,C=CCN1C(=O)[C@@H](CC(=O)NCC2CCCCC2)[C@]2(C(=O)OC)CCCCC=C12,0.16% (inactive)
9,CCCc1cc(=O)oc2c(C)c(OCC(=O)N3CCC(C(=O)O)CC3)ccc12,0.06% (inactive)
10,CC(=O)Oc1ccc2c(C)c(CC(C)O)c(=O)oc2c1 (stereo not drawn),57.1% (active)
11,CN(C(=O)C1CCOC1)c1nnc(-c2cccnc2)s1 (stereo not drawn),1.7% (inactive)
12,O=C(Nc1nncs1)c1ccccc1NS(=O)(=O)c1cccs1,16.3% (active)
13,CCN1CCCC1CNC(=O)c1cc2cc(OC)c(OC)cc2[nH]1 (stereo not drawn),17.5% (active)
14,Cc1ccc(-c2nc(C3CCCN(S(=O)(=O)c4ccc(Br)s4)C3)no2)cc1 (stereo not drawn),0.38% (inactive)
15,CCOc1cc(C2C(C(=O)OC)=CN(C3CCCC3)C=C2C(=O)OC)cc(Br)c1O,-0.82% (inactive)
16,CCc1c(C)nc2c(OC)cccc2c1Cl,0.96% (inactive)
17,O=C(CCS(=O)(=O)c1ccccc1)Nc1ccc(Cl)c(Cl)c1,0.23% (inactive)
18,COc1ccc(CN2C(=O)N3Cc4cc(OC)ccc4C3CS2(=O)=O)cc1 (stereo not drawn),0.22% (inactive)
19,CCOc1ccccc1NC(=O)NC1CCCCCCC1,0.05% (inactive)
20,N#Cc1ccccc1OC[C@@H](O)CN1CCC(C(O)(c2ccccc2)c2ccccc2)CC1,0.62% (inactive)
21,Cc1ccc(C2=CCN(C)C(=O)N2c2ccc(Cl)cc2)cc1,0.11% (inactive)
22,COc1cccc(CNC(=O)C2CCCN(c3nc4ccccc4o3)C2)c1OC (stereo not drawn),0.61% (inactive)

row,SMILES,activation
1,O=C(O)c1cnn2c(C(F)(F)F)cc(-c3ccccc3)nc12,-0.59% (inactive)
2,COC(=O)[C@@]12CCCCC3=C1N(CCC3)C(=O)[C@H]2CC(=O)NCc1cccc2ccccc12,0.65% (inactive)
3,COC(=O)C1(C)NC(c2ccccc2OC)C2C(=O)N(c3ccccc3)C(=O)C21 (stereo not drawn),0.39% (inactive)
4,CC(CCN1CCC(C(O)(c2ccccc2)c2ccccc2)CC1)Oc1ccc(C(F)(F)F)cc1 (stereo not drawn),-0.17% (inactive)
5,Clc1ccc(-n2c(COc3ccccc3)nnc2SCc2nc3ccccc3[nH]2)cc1,0.33% (inactive)
6,COc1cccc(Cn2cc(COC(=O)Nc3ccc(F)cc3)nn2)c1,-0.1% (inactive)
7,Nc1nc2cc(Cl)ccc2n1N,0.42% (inactive)
8,CCCCCCN1CCS(=O)(=O)N(Cc2ccc(C(F)(F)F)cc2)C(C(=O)OC)C1 (stereo not drawn),0.5% (inactive)
9,CC1(C)CC(=O)CC2(C1)NCC(c1ccccc1Cl)c1c2[nH]c2ccccc12 (stereo not drawn),0.29% (inactive)
10,COC(=O)c1ccccc1-n1cc(COC(=O)NCCc2ccccc2)nn1,-0.71% (inactive)
11,Cc1cc2cc3n(c2nn1)N=C(Cl)CC3,24.3% (active)
12,COc1ccc2nc(-c3ccccn3)ccc2c1,20.9% (active)
13,COC(=O)[C@]12C[C@H](CC(=O)NCc3cccc4ccccc34)C(=O)N(CCc3ccc(OC)c(OC)c3)C1=C[C@H](C1CCCC1)O[C@@H]2C,0.51% (inactive)
14,FC(F)(F)c1cccc(Cn2ccc3ccc(-c4ccc5ccn(Cc6ccccc6)c5c4)cc32)c1,-1.25% (inactive)
15,CC(C)Oc1cc(F)ccc1-c1cc(C(=O)Nc2cccc(Cl)c2)[nH]n1,-0.65% (inactive)
16,CN(CCc1ccccn1)C1CCCN(S(=O)(=O)c2ccccc2Cl)C1 (stereo not drawn),0% (inactive)
17,O=C(CSc1nc2ccccc2nc1N1CCCCC1)N1CCN(S(=O)(=O)c2cccc([N+](=O)[O-])c2)CC1,0.08% (inactive)
18,Clc1ccc2nc(-c3ccccc3)nc(C(Cl)Cl)c2c1,-0.5% (inactive)
19,COc1ccc(Cn2ccc3ccc(-c4ccc5ccn(Cc6ccccc6C)c5c4)cc32)cc1,-0.6% (inactive)
20,Cc1ccccc1CN1CCCCC(NC(=O)Nc2ccccc2F)C1=O (stereo not drawn),0.62% (inactive)
21,C=CCCC(=O)Nc1nc(C)c(-c2csc(Nc3ccc(Cl)cc3)n2)s1,-1.66% (inactive)
22,CCOC(=O)C1=C(O)/C(=C/c2ccc(OCC(=O)Nc3ccc(C)cc3)cc2)N=C1C,31.9% (active)

row,SMILES,activation
1,CCc1nnc(NC(=O)CSc2nc3ccccc3c(=O)n2CCCOC)s1,0.09% (inactive)
2,CCOC(=O)[C@]12CCCC=C1N(Cc1ccc(OC)cc1)C(=O)[C@@H]2CC(=O)N1CCOCC1,-0.23% (inactive)
3,Nc1ccccc1-c1nc2ccncc2[nH]1,86.7% (active)
4,COC(=O)[C@H](C(C)C)N1CCc2nnn(Cc3ccc(C)cc3)c2-c2ccccc2S1(=O)=O,-0.1% (inactive)
5,COc1cc(Cn2c3ccc(NC(=O)CC(C)c4ccccc4)cc3c(=O)n2C)ccc1F (stereo not drawn),2.56% (inactive)
6,O=C(COc1ccc2c3c(c(=O)oc2c1)CCCC3)NCC(O)c1ccccc1 (stereo not drawn),-0.24% (inactive)
7,CCOc1ccc(-n2c(SCC(=O)Nc3cc(C)c(NC(=O)c4ccccc4)cc3OC)nnc2-c2cccs2)cc1,13.4% (active)
8,Cc1ccc(-c2nn(-c3ccccc3)cc2/C=C/C(=O)Nc2cccc(S(N)(=O)=O)c2)cc1,302% (active)
9,Cc1ccc2cc(C#N)c(NCCNC(=S)NCCCN3CCOCC3)nc2c1,1.07% (inactive)
10,CN1CCCc2nc(-c3ccccc3)ccc21,7.88% (inactive)
11,Cc1cc(N2CCOCC2)nc2ccc(NC(=S)N3CCN(Cc4ccccc4)CC3)cc12,16.8% (active)
12,CCCNC(=O)Nc1ccc2c(c1)C(=O)N(C)[C@H]1CC[C@H](CC(=O)NCC3CCCCC3)O[C@@H]1CO2,0.14% (inactive)
13,CC(C)Cc1nc(Nc2ccc(S(=O)(=O)N3CCCC3)cc2)c2nnn(Cc3ccccc3)c2n1,18% (active)
14,CCCCCCNC(=O)O[C@H]1CN(C(=O)OC(C)C)N(C(=O)OC(C)C)[C@@H]2CN(S(=O)(=O)c3ccc(C)cc3)C[C@]12O,-0.38% (inactive)
15,COC(=O)[C@]12C[C@H](CC(=O)NCC34CC5CC(CC(C5)C3)C4)C(=O)N(Cc3ccc(Cl)cc3Cl)C1=C[C@H](COCc1ccccc1)O[C@@H]2C,-0.26% (inactive)
16,CN1C[C@]2(C=C3CCCCC3n3c(=O)n(-c4ccccc4)c(=O)n32)N=C1NC(=O)c1ccccc1 (stereo partly drawn),0.02% (inactive)
17,CCOC(=O)CN1C(=O)C(O)(CC(=O)c2ccccn2)c2ccccc21 (stereo not drawn),0.64% (inactive)
18,CCOC(=O)NN1C(=O)c2ccccc2NC1c1cccc(O)c1 (stereo not drawn),26.7% (active)
19,O=S1(=O)c2ccc(Br)cc2OC[C@H](Cc2ccccc2)N1Cc1cn(Cc2ccccc2)nn1,-0.03% (inactive)
20,COc1ccc(C(=O)/C=C/c2ccc(-c3ccccc3)cc2)cc1CSCC(=O)O,-2.22% (inactive)
21,O=C1OCCN1C(=O)[C@H]1[C@H](c2ccccc2)C(c2ccc(F)cc2)=NN1c1ccccc1,-23.2% (inactive)
22,COc1ccc(CCNC(=O)COc2cc(C)cc3oc(=O)c(C)c(C)c23)cc1OC,-0.02% (inactive)

row,SMILES,activation
1,Nc1[nH]c(/C=C2/CCCCC2n2[nH]c(=O)n(-c3ccccc3)c2=O)c(Cc2ccccc2)[n+]1Cc1ccccc1 (stereo not drawn),-0.08% (inactive)
2,CCOC(=O)C1=C(C)NC2=C(C(=O)CC(C)(C)C2)C1c1ccc2c(c1)OCO2 (stereo not drawn),0.13% (inactive)
3,CCOc1ccc2[nH]c(=O)c(CN(Cc3nnnn3CCc3ccccc3)CC3CCCO3)cc2c1 (stereo not drawn),-0.26% (inactive)
4,C=CCN1CN(S(=O)(=O)c2ccc(OC)cc2)c2nc3ccccc3nc21,2.35% (inactive)
5,O=C(O)c1cccnc1Sc1ncnc2sc3c(c12)CCC3,12.7% (active)
6,Cc1ccccc1NC(=O)C1CCN(c2ncccn2)CC1,0.11% (inactive)
7,CC(=O)Nc1cc(-c2ccccc2F)cn2c(-c3cccc(C(F)(F)F)c3)cnc12,-0.51% (inactive)
8,C#Cc1cc(N2CCN(C(=O)c3ccoc3)CC2)n2nc(-c3cccc(Cl)c3)cc2n1,-41% (inactive)
9,COc1ccc(N2CCN(CCNS(=O)(=O)c3ccc(Cl)s3)CC2)cc1,-0.36% (inactive)
10,CCCN(CC(=O)NC(=O)NC1CCCCC1)CC(=O)Nc1cc(Cl)ccc1Cl,24.4% (active)
11,CCOC(=O)C1(Cc2ccccc2)CCN(Cc2cn(C(C)=O)c3ccccc23)CC1,0.56% (inactive)
12,CC(=O)Nc1ccc(OC[C@@H](O)CN2CCC(C(O)(c3ccccc3)c3ccccc3)CC2)cc1,0.22% (inactive)
13,CC(C)N1CCCCC(NC(=O)C(C)(C)C)C1=O (stereo not drawn),-0.28% (inactive)
14,COC(=O)C1=C(C(=O)c2ccc(C)cc2)C(c2ccccc2)n2nnnc2N1 (stereo not drawn),-0.19% (inactive)
15,COC(=O)[C@]12C[C@H](CC(=O)N3CCOCC3)C(=O)N(Cc3ccc(Cl)cc3Cl)C1=C[C@H](C(C)C)O[C@@H]2C1CC1,0.16% (inactive)
16,Nn1c(SCC(=O)N2c3ccccc3Sc3ccccc32)nnc1-c1n[nH]c2c1CCC2,0.49% (inactive)
17,COc1cc(/C=C/C(=O)Nc2ccc(OC)c(S(=O)(=O)N3CCOCC3)c2)ccc1OCC#N,40.2% (active)
18,COc1ccc(/C=C2\CC3(OC(C)=O)CCCN2C3)cc1 (stereo not drawn),0.04% (inactive)
19,Cc1ccc(NS(=O)(=O)c2ccc3c(c2)NC(=O)CO3)cc1,-0.54% (inactive)
20,CCOC(=O)[C@]12CCCC3=C1N(CCC3)C(=O)[C@@H](CC(=O)NCc1cccs1)C2,-0.54% (inactive)
21,CCOc1ccccc1C1C(C(=O)OC)=CN(C)C=C1C(=O)OC,46.1% (active)
22,C=CCN1C(=O)[C@H](CC(=O)NCCCN2CCCC2=O)[C@@]2(C(=O)OCC)CCCC=C12,-0.44% (inactive)
